Assay results published in PubChem BioAssay AID504915 (The Scripps Research Institute Molecular Screening Center, 2011).
The list shows a part of the results. Values without a mark were called inactive. Rule as the data show it: active = activation above about 17%; inactive = the rest.

Target: 5-hydroxytryptamine receptor 5A (Homo sapiens) (UniProt P47898)
Test: activation of human 5-HT5A receptor – cell-based, luminescence, confirmation (AID 504915);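 also: 0% = cells with vehicle only and 100% = full reference agonist response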
Details: HTR5A agonist cell assay, at 9.3 µM, stronger effect = higher value

Sequence of 5-hydroxytryptamine receptor 5A (Homo sapiens) (P47898 whole entry, looked up): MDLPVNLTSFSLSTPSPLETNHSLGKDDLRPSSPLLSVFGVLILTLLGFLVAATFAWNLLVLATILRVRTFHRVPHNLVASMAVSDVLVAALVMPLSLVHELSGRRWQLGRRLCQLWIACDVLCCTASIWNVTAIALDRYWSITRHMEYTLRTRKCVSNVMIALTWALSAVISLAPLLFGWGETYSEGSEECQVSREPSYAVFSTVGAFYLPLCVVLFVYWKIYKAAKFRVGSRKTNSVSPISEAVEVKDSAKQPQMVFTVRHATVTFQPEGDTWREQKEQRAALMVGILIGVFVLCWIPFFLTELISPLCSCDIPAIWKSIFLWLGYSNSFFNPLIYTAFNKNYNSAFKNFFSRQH

CCCCCCCCCCCCn1ccc(=N)cc1
activation: 0.13%
